Screening results: PubChem, National Center for Advancing Translational Sciences (NCATS)
D1 agonist – activates the human D1 dopamine receptor; P21728; HEK293 T-REx D1 cells, calcium flux, agonist mode; activation, % at 2 µM; 360,000 tested, 1% active; AID 504660; also: 0% is about no effect
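Tetracycline-induced HEK293 TREx D1 cells, force-coupled to calcium signalling, were dye-loaded with a no-wash calcium kit. Compound was pin-added after a 10 s baseline. Fluorescence was read kinetically at 1 cycle/s for 180 s, with calcium rises flagged as agonism.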
TRHR enhancer – TRH receptor (human) allosteric enhancement; P34981; TRHR cells, fluo-8 calcium fluorescence, EC20 TRH enhancement; enhancement, % at 2 µM; 360,000 tested, 0.66% active; AID 493056; in the data active = enhancement above about 30%; also: 0% is about no effect
Target sequence (P34981 whole entry, looked up): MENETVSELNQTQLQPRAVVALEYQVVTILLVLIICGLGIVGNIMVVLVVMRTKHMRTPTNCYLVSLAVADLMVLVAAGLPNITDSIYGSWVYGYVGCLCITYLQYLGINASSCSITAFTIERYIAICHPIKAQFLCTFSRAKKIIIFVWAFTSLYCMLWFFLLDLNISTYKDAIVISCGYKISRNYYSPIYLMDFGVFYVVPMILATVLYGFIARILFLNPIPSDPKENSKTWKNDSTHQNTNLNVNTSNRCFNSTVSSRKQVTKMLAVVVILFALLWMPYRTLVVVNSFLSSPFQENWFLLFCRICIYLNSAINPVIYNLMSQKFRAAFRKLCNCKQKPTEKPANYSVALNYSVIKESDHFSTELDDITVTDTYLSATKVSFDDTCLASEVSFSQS
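TRHR-expressing cells loaded with fluo-8 calcium dye were read kinetically (ex 480/em 530) during compound addition, then stimulated with an EC20 of TRH (10 nM final). Enhancement of the Gq-mediated intracellular calcium response was scored.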
D1 antagonist – antagonists of human D1 dopamine receptor; HEK293 TREx D1 cells, calcium flux, dopamine EC80; stronger effect = lower value; activity change, negative = inhibition, % at 10 µM; 360,000 tested, 3.2% active; AID 504652; in the data active = activity change below about -30%; also: % is scaled to controls: 0 for no effect and ±100 for the full control effect
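Cells carrying a force-coupled, tetracycline-inducible human D1 receptor report calcium flux. Each well gets a 10 s baseline, compound with 180 s monitoring, then an EC80 dopamine stimulus with a second 180 s kinetic read.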
D1 potentiator – enhances dopamine response at the human D1 receptor | potentiation, % at 10 µM | HEK293 TREx D1 cells, calcium flux, dopamine EC20 potentiation | 360,000 tested, 0.036% active; in the data active = potentiation above about 30%; also: 0% is about no effect
TRHR ag – TRH receptor (human) agonism | 360,000 tested, 0.18% active | P34981 | activation, % at 2 µM | TRHR cells, calcium flux fluo-8, FDSS agonist mode; also: 0% is about no effect
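Read-out: compound-evoked intracellular calcium rise in TRHR cells, fluo-8 dye, kinetic FDSS fluorescence at 1 s/cycle following a 10-cycle baseline. Cells cultured overnight before dye loading (30 min–1.5 h, RT).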
* marks the source's active call; other numbers are inactive results; ! = not active in a repeat. An excerpt weighted towards active compounds, which were near 4.7% of everything screened. Rule as the data show it, unless noted: active = activation above about 30%; inactive = the rest.

SMILES	D1 agonist	TRHR enhancer	D1 antagonist	D1 potentiator	TRHR ag
Cc1cccc(N2CCN(c3nc4ccc(C(=O)c5ccccc5)cc4n4cnnc34)CC2C)c1 (stereo not given)	1.8	-4.4	0.1	-0.3	0.3
Cc1c(NS(=O)(=O)c2ccc3c(c2)n(C)c(=O)n3C)c(=O)n(-c2ccccc2)n1C	0.3	4.6	3.9	0.2	0.0
COc1ccccc1N(CC(=O)NCc1ccco1)S(=O)(=O)c1ccc(C)cc1	0.5	0.5	4.2	0.2	-0.3
Cc1ccc(S(=O)(=O)Nc2c(C)n(C)n(-c3ccccc3)c2=O)cc1C(=O)NCc1ccccn1	0.3	4.5	-33.6*	-4.8	-1.7
CCn1nc(C)c(CNC(=O)c2ccc(OC3CCN(Cc4ccccn4)CC3)cc2)c1C	5.5	2.5	-34.0*	-5.7	0.6
CC(Nc1ccc(-c2nc(-c3ccccn3)no2)cc1[N+](=O)[O-])c1ccccc1 (stereo not given)	3.6	-3.8	-5.7	3.0	0.6
N#C/C(=C\c1ccc(N2CCCCC2)o1)C(=O)Nc1cccc(Br)c1	427.6*	-8.1	-12.5	-12.5	107.7*
COc1cc(NC(=O)COCc2cc(-c3ccc(F)cc3)on2)cc(OC)c1OC	7.5	3.3	-8.9	-4.0	0.0
Cc1cc(C)c(NC(=O)COCc2cc(-c3cccs3)on2)c(C)c1	-0.7	5.7	5.2	2.0	-0.1
CCOC(=O)N1CCN(C(=O)c2c[nH]c3ccc(S(=O)(=O)N(C)c4ccc(OCC)cc4)cc3c2=O)CC1	1.9	24.4	-89.0*	-19.3	0.1
Cc1ccc(F)cc1NCC(=O)Nc1ccc(Br)cc1	0.6	0.3	4.1	-2.8	-0.4
CCOC(=O)C1=C(C)NC(=O)CC1c1ccccc1 (stereo not given)	-0.6	39.9*	-0.2	3.2	-1.4
CCN1CCN(c2ccc(S(=O)(=O)N3CCCCC3)cc2NC(=O)Cc2ccccc2)CC1	1.9	-6.4	4.0	7.8	0.0
CC(C)(C)OC(=O)NCc1nnc(-c2nc3ccccc3[nH]2)o1	3.6	-4.8	2.8	7.2	-0.2
Cc1cc(C(=O)NCc2cccc(Cl)c2)c2ccccc2n1	2.1	4.3	-33.0*	-11.0	-1.0
COc1ccc(NS(=O)(=O)c2cccc(C(=O)N3CCN(Cc4ccc5c(c4)OCO5)CC3)c2)cc1	6.1	-0.7	-61.2*	-8.9	0.2
Cc1nn(C(C)C(=O)NC2CCCCC2)c(=O)c2c1sc1ccccc12 (stereo not given)	9.2	2.6	-34.1*	-3.6	0.8
Cc1ccc(-c2nc(CS(=O)(=O)CC(=O)N3CCN(C)CC3)c(C)o2)cc1	-0.3	7.3	-12.4	-3.2	-0.7
CCOc1cc(C(=S)N2CCOCC2)ccc1OS(=O)(=O)c1ccc(NC(C)=O)cc1	6.7	-3.0	-33.1*	-4.8	0.5
C=CCC1NS(=O)(=O)OC(COC)C1C (stereo not given)	1.1	0.4	3.1	7.0	0.1
Cc1cc(C)n(C(=O)/C(C#N)=N/Nc2cc(Cl)cc(Cl)c2)n1	20.2	-9.1	-34.0*	-6.3	1.1
CC1CN(C(=O)Nc2ccc(C(=O)NCCc3ccccc3)cc2)c2ccccc2S1 (stereo not given)	7.8	4.9	1.7	-3.0	-2.1
CCC(C)NC(=O)Cn1ncc2c(C)n(Cc3ccc(F)cc3)c(C)c2c1=O (stereo not given)	3.1	-4.9	-8.3	-3.6	0.0
OC(COc1ccccc1F)CN1CCC(Cc2ccccc2)CC1 (stereo not given)	16.0	-5.4	-41.9*	-18.3	1.0
Cc1nc2c3ccccc3nc(NNC(=O)CCC(=O)N3CCN(c4cccc(C(F)(F)F)c4)CC3)n2n1	2.6	-1.9	-13.9	-2.4	0.1
O=C(O)CCC(=O)N1CCN(c2nc(-c3ccccc3Cl)c3cc(Br)ccc3n2)CC1	66.4*	9.3	-5.1	2.2	-0.3
COc1ccc(Br)cc1CNC(=O)CSc1n[nH]c(-c2ccccc2)n1	0.0	-5.9	-11.1	3.4	-0.1
